Inconclusive results are not listed. Activity calls are given as the source filed them. Calls follow the shape of the dose curve; as a rule, active = well fitted inhibition curve with a large enough effect; inconclusive = small, poorly fitted or top-dose-only effect; inactive = no such curve, though single readings can be large or run the other way.
assay: InCell qHTS Assay for Inhibitors of the mTORC1 Signaling Pathway in MEF (Tsc2-/-, p53-/-) Cells: Hit Validation; conditions: phospho-rpS6 immunofluorescence, 24 h; activity change, negative = inhibition: at 38.3 µM (top of the series);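 also: phospho-S6 Ser235/236 signal normalized to propidium iodide cell count per well; nearly all actives have a fitted effect of over 75% in size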
Potency is read from the fitted curve at half-maximal effect.

Activity change, negative = inhibition, -100%:
CCOc1ccccc1NC(=O)CSc1cc(=O)n(CC)c2ccccc12
O=C(CS(=O)(=O)c1cccc2nsnc12)NCc1ccc(Cl)cc1
COc1ccc(OCC(=O)Nc2ccc3nn(-c4ccc(OC)cc4)nc3c2)cc1
Cc1ccc(S(=O)(=O)c2nnn3c2nc(NC2CCCCC2)c2sccc23)cc1C
Cn1nc(-c2ccc(OCC(=O)Nc3ccccc3)cc2)c2ccccc2c1=O
CCN(Cc1nc(-c2ccc(OC)cc2)oc1C)S(=O)(=O)c1ccc(Cl)cc1
Cc1ccc(CNS(=O)(=O)c2cc(C(=O)Nc3cccc(C(F)(F)F)c3)ccc2F)cc1
Cc1nc2nncn2c(NCc2ccc(Cl)cc2)c1C
COc1cc(O)ccc1-c1nc2ccc(Br)cn2c1Nc1ccccc1C
CC1=C(C(=O)OC2CCCC2)C(c2ccccc2Cl)CC(=O)N1 (stereo not drawn)
CCOC(=O)N1CCN(Cc2nc3cc(NC(=O)c4ccc([N+](=O)[O-])cc4)ccc3n2C(C)C)CC1
CCOc1ccccc1Nc1nc(-c2cccc(Cl)c2)c2c(n1)-c1ccccc1OC2
COc1cc(C2CC(=O)Nc3cc4c(cc32)OCCO4)cc(Br)c1OC (stereo not drawn)
COc1ccc(Nc2nc(N)c3cc(OC)c(OC)cc3n2)cc1
CCc1nn(CC(=O)NCc2ccccc2)c(=O)c2cccn12
CCOc1cc(CNc2ccc(O)cc2)ccc1OCc1ccc(Cl)cc1
Cc1nn(C(C)C(=O)NC2CCCCC2)c(=O)c2c1sc1ccccc12 (stereo not drawn)
CCCN1C(=O)C(O)(CC(=O)c2ccc(C(C)C)cc2)c2ccccc21 (stereo not drawn)
Cc1nc2ccc(S(=O)(=O)CCC(=O)Nc3ccc(Cl)cc3)cc2s1
CCCSc1oc(-c2ccco2)nc1S(=O)(=O)c1ccc(Br)cc1
CCCn1c2ccc(C)cc2c2nnc(SCCN3CCCCC3)nc21
COC(=O)c1ccccc1NC(=O)CSc1n[nH]c(CC(C)C)n1
CCc1ccc2ncc(S(=O)(=O)c3ccc(Cl)cc3)c(N3CCN(CC)CC3)c2c1
COc1ccc(CNC(=O)c2cccc(N3CCCS3(=O)=O)c2)cc1OC
Oc1ccc(NCc2ccc(OCc3ccccc3Cl)cc2)cc1
CCOc1cc(-c2nnc(SCC(=O)NCc3ccccc3)nc2-c2ccc(OC)c(OCC)c2)ccc1OC
CCOC(=O)c1c(C)[nH]c(CCC(=O)Nc2cc(C)ccc2OC)c1C
CCc1cccc(NC(=O)c2oc3ccc4c(c3c2C)C(=O)CC(C)(C)O4)c1
COc1ccc(N2CCN(C(=O)C3CCCN(S(=O)(=O)c4ccc5c(c4)CCCN5C(C)=O)C3)CC2)cc1 (stereo not drawn)
CCOC(=O)C1CCN(C(=O)CSc2c3c(nc4ccc(Cl)cc24)CCCC3)CC1
Cc1ccc(-c2csc(-c3cc4c([nH]c3=O)CC(c3ccccc3)CC4=O)n2)cc1 (stereo not drawn)

Activity change, negative = inhibition, -18.6%:
Cc1ccc2c(c1)cc(C(=O)Nc1ccccc1C)n2C

Activity change, negative = inhibition, -15.2%:
CCN(C(=O)C(NS(=O)(=O)c1ccc(Br)s1)c1ccccc1)c1ccc(C)c(C)c1 (stereo not drawn)

Potency, active:
CC(C)CCNC(=O)c1cccc(Nc2nc3ccccc3n3nnnc23)c1 4.14 µM
CC1C(=O)N2CCCc3cc(S(=O)(=O)Nc4ccc(Br)cc4F)cc1c32 (stereo not drawn) 14.7 µM
CCS(=O)(=O)c1ncc(Cl)c(C(=O)N2CCN(c3cccc(Cl)c3)CC2)n1 2.61 µM
COc1ccc2nc(NC(=O)c3nc(S(=O)(=O)Cc4ccccc4F)ncc3Cl)sc2c1 2.33 µM
CCOC(=O)c1c(NC(=O)c2nc(S(C)(=O)=O)ncc2Cl)sc(C(C)=O)c1C 3.69 µM
